Assay results reported in PubChem BioAssay (NCI).
The panel holds about 83,000 compounds, 20% with a hit somewhere; the sample as a whole holds those more often.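 The test compound was applied at a single concentration to cells in 96-well plates for 48 hours, and percent growth was recorded.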 Values without a mark were called inactive. Calls of active or inactive are those of the source. Rule for the calls: active = growth percent below 10; inactive = the rest.

Tested on: NCI-H460 lung
Assay: NCI-60 one-dose screen, 48 h (100 = growth as untreated, 0 = no growth, -100 = all killed)
Conditions: 10 µM unless noted

Structure (SMILES)	growth
CCCCCSB(SCCCCC)c1ccccc1	112%
c1ccc(CNc2ccc3nc(CCC4CCCCC4)[nH]c3c2)cc1	78.1%
S=c1ssnc1-c1cccs1	107%
O=C(/C=C/c1ccc(Br)cc1)c1ccc(-n2cc(CN3CCN(c4cc5c(cc4F)c(=O)c(C(=O)O)cn5C4CC4)CC3)nn2)cc1	85.8%
COc1ccc(Cc2cnc(NC(=O)c3sc4ccccc4c3Cl)s2)cc1	4.16% (active)
N#C/C(=C\c1ccc(Cl)cc1Cl)C(=O)Nc1ncc(Cc2ccc(Cl)c(Cl)c2)s1	101%
N#Cc1c(-c2cccc([N+](=O)[O-])c2)cc(-c2ccc(Nc3nc(Nc4ccc(F)cc4)nc(Nc4ccc(F)cc4)n3)cc2)nc1N	146%
O=C(CCCCCCN1CC(=O)N2[C@@H](c3ccc(Cl)cc3)c3[nH]c4ccccc4c3C[C@H]2C1=O)NO	67.6%
CCCCCCCCn1ccc2cc(NC(=O)Cn3cc(CN4CCC(C)CC4)nn3)ccc21	-70.2% (active)
CCCC(O)Cn1ncc(C(=O)OCC)c1NC(=O)NCc1cccc(F)c1 (stereo not given)	107%
COc1cc2c3c(c1O)-c1ccccc1[C@@H]1OC(=O)N(CC2)[C@H]31	100%
C/C(=C(/c1ccc(Cl)cc1)c1ccc(OCCCN(C)C)cc1)c1ccc(Cl)cc1	72.7%
Cc1cc(C(=O)Nc2cc(Nc3ncccc3-c3ncnc4nc[nH]c34)ccc2F)cc(C(F)(F)F)c1	48.8%
CCOC(=O)NN1CC(O)=C(c2nc(-c3ccc(Br)cc3)cs2)C1=N	111%
O=C1C(Cl)=C(NCCN2CCOCC2)C(=O)c2ncccc21	0.786% (active)
O=C(Nc1ccc(F)cc1)Nc1ccccc1CNc1nc(Nc2ccc(OCCN3CCCC3)cc2)ncc1Cl	9.85% (active)
C[C@H]1[C@H](C)CC[C@]2(C(=O)O)CC[C@]3(C)C(=CC[C@@H]4[C@@]5(C)C[C@@H](Cc6cn([C@@H]7O[C@H](CO)[C@@H](O)[C@H](O)[C@H]7O)nn6)[C@H](O)C(C)(C)[C@@H]5CC[C@]43C)[C@H]12	107%
COC(=O)c1ccc2c(c1)c1c(C)c3ccncc3c(C)c1n2C	8.82% (active)
COc1cc(C(=O)c2c(-c3ccccc3)oc3c(OC)cccc23)cc(OC)c1O	3.99% (active)
C=C1C(=O)O[C@H]2[C@H]1CC/C(CNC(=O)c1cc3ccccc3[nH]1)=C\CC[C@@]1(C)O[C@@H]21	-19.7% (active)

Structure (SMILES)	growth
O=P(O)(O)OCC1OC(n2cnc3c(NCc4ccccc4)ncnc32)C(O)C1O (stereo not given)	94.3%
CCN(CC)CCCNCc1cc(-c2ccccc2)nc2cc(Cl)ccc12	43.3%
COc1cc2nc(Nc3cccc(F)c3)nc(Nc3cc(C)[nH]n3)c2cc1OC	-69.7% [20 µM] (active)
CCC/C(=N\NC(N)=O)C(OC)OC	109%
O=C1c2cc3c(cc2-c2c1c1ccc(Cl)cc1c(=O)n2C[C@H](O)CO)OCO3	-12.1% (active)
CCSC1=CC(=O)c2ccccc2C1=O	112%
COc1cc(-c2nc3occn3c2-c2ccnc(NCCCNS(=O)(=O)c3ccccc3)n2)ccc1F	47.8%
COC1=CC(c2ccc[nH]2)=N/C1=C\c1[nH]c(C)c(CC(=O)OCc2ccccc2)c1C	7.86% (active)
O=C(CSc1nnc2sc(Nc3cccc(Cl)c3)nn12)c1ccc(F)cc1	95.8%
COc1ccc(C2=Nc3c(N)ncnc3NC(c3cccc(Nc4ccnc5cc(C(F)(F)F)ccc45)c3)C2)cc1 (stereo not given)	70.9%
Nc1c(C(=O)Nc2cccc3ncccc23)sc2nc3c(cc12)C(=O)CCC3	19.9%
C#CCn1cnc2c(Nc3cccc(NC(=O)CCl)c3)ncnc21	21.8%
COc1cc2oc(-c3cccc(NC(=O)c4ccc5c(c4)OCO5)c3)cc(=O)c2c(OC)c1OC	27.2%
CCOC(=O)CSc1nc2sc3c(c2c(=O)n1-c1ccc([N+](=O)[O-])cc1)CCCCC3	48.1%
Cn1cc(-c2nn3cc(-c4ccccc4)nc3s2)c2ccccc21	79.9%
C=C1C(=O)O[C@H]2[C@H]1CC/C(COC(=O)NCCCCCCCCNC(=O)OC/C1=C/CC[C@@]3(C)O[C@H]3[C@H]3OC(=O)C(=C)[C@@H]3CC1)=C\CC[C@@]1(C)O[C@@H]21	-51.1% (active)
Oc1c(I)cc(-c2nc3ccccc3s2)cc1CN(Cc1ccccn1)Cc1ccccn1	1.59% (active)
Cc1ncc(C(=O)Nc2ccc(CN3CCN(C)CC3)c(C(F)(F)F)c2)cc1C#Cc1cnc(N)c2ccncc12	-65.5% (active)
O=C1/C(=C/c2ccc(C(F)(F)F)cc2)COc2ccc(O)c(O)c21	25.8%
O=C1N[C@@H]2[C@@H](O)[C@@H](O)[C@H](O)C[C@H]2c2cc3c(c(O)c21)OCCO3	1.26% (active)
